Tests used:
Assay in all cases: PBM binding z-score (relative to random genomic background probes); higher = stronger binding; sequences stand for … in GC…GCGATTGACAGCGTAGAATGAAGG
[1] = system: RARb homodimer (NR concentration 270 nM)
Procedure, shortened: (§1)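 Regression normalization was applied to scanned fluorescence from custom Agilent 4×180K protein-binding microarrays. Before scanning, arrays were incubated 1 h with ligand-free nuclear receptor dimers, and binding was detected with antibodies against each partner (one per run). Binding z-scores use the random background probes as reference.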

[2] = system: RARg:RXRa (NR concentration 270 nM, RXRa partner concentration 90 nM)
Procedure, shortened: as §1

[3] = system: RARg homodimer (NR concentration 270 nM)
Procedure, shortened: as §1

[4] = system: RXRa DBDmut IVT, anti-RXR (DBD mutation: RXRa K156A/R161A, NR concentration 90 nM)
Procedure, shortened: as §1

[5] = system: RXRa homodimer (NR concentration 180 nM)
Procedure, shortened: as §1

[6] = system: THRa:RXRa (NR concentration 90 nM, RXRa partner concentration 90 nM)
Procedure, shortened: as §1

[7] = system: THRa homodimer (NR concentration 90 nM)
Procedure, shortened: as §1

[8] = system: VDR homodimer (NR concentration 270 nM)
Procedure, shortened: as §1

Sequence	PBM binding z-score [1]	PBM binding z-score [2]	PBM binding z-score [3]	PBM binding z-score [4]	PBM binding z-score [5]	PBM binding z-score [6]	PBM binding z-score [7]	PBM binding z-score [8]
CCGACTGGGGCAGAAAGGTTACAATACCATCCGG	1.83	1.59	1.25	-0.65	1.75	0.907	-0.555	0.0532
GCTCGGAGGACCAGGTCAGAGCTTTGTCCGTAGA	1.34	0.802	0.461	-0.305	0.617	1.73	0.402	-0.425
CCTACTGGGCCACGAGAGGTCATTGATTCAGTGA	3.75	3.95	3.64	0.702	4.15	4	1.33	3.47
CCTCGGAGGACAGAAGGTGAGAGCTGTCCGCTTT	1.05	0.543	0.503	-0.26	-0.253	0.747	-0.514	-0.603
CAGCCTAGGTCAGGGCCGGTATAGGAGGAACGTT	2.41	3.04	3.86	-0.785	1.56	1.88	0.2	-0.454
CCTCGGAGGACAACAGGAGGTCAGTGCTGCCAGA	3.56	3.16	3.22	0.309	1.28	2.64	0.965	1.21
ACTTCCGGGTCAACGAGGTTATAGCACGCGTATA	3.44	5.17	4.74	2.62	5.76	4.34	2.68	4.34
CCTACTGGGGCAAAAAGGTCATTGATGCCGATAA	4.23	4.99	4.5	0.866	4.63	2.9	0.176	3.13
ACTATTAGTTGAGACGAGGGTAACCGATAGGTTG	0.218	0.256	0.596	0.227	0.443	1.55	-0.208	0.283
ATCTCTAGGTAACCAGGTTCAGTGAATGCCGAAC	0.891	0.484	0.267	0.664	0.776	1.33	0.822	2.53
ACAGACAGGTAAGTGAAGGTAACTCAGCTGGACG	-0.171	-0.116	0.263	-0.281	-0.0799	0.972	-0.0252	-0.27
TCTCGTAGGACACGAAGGTCAGAGCTTTCCAGAG	3.42	2.46	2.96	0.604	1.63	1.98	0.187	0.463
CCGACTGGGGCAAAGGTTACCTTACTCAGTACGA	2.02	3.15	1.62	0.0718	3.54	2.12	0.802	-0.495
ACAGACAGGTGAGTGAAGGTATCTCAGCTGGACG	-0.269	-0.0868	0.333	-0.121	0.228	-0.00206	-0.781	-0.981
GCTCACGGGTCAAAGGTTATAGCATGAATAGAAT	3.32	6.64	4.64	2.36	9.1	3.78	-0.0294	1.19
CCGACTGGGGCATAAGGTTACCTTAAGCCAGCCC	1.66	1.26	0.711	-0.657	0.903	2.3	2.31	-0.441
ACTTACGGGTCAACCAGGTTATAGCACGCGTATA	3.43	5.74	5.08	2.31	6.13	3.79	0.987	2.74
CCTACTGGGCCAAGGTCAATGATCAGTCAAAGCA	3.38	3.51	3.62	0.404	3.12	3.18	1.77	1.61
ATATTTAGGTTACATCCGGGTCATTCAGGCTATG	3.1	3.51	2.31	1.39	3.32	4.1	3.84	3.54
CCGACTGCGGCAAGGTTACCATAACGCACAGCCA	1	0.707	0.42	0.215	1.07	1.4	0.537	0.321
TCTCGGAGGATACGAAGGTCAGAGCTTTCCAGAG	2.95	1.93	2.03	0.133	1.65	1.57	-0.156	0.224
GCAGACAGGTGAAACCCAGGTAACTCAGGGTGGC	0.254	0.543	0.3	-0.915	0.749	2.18	0.116	-0.563
TCTTGTAGATCAATAGAGGTTCAGAAAGTGCGCT	0.168	0.234	0.116	0.728	0.478	0.501	-0.823	1.37
TCTAGTTGGTAACGGAGGTCACACACGACGGGTA	4.04	3.79	3.14	0.917	4.14	3.54	2.41	2.47
AGTCAAAGTTCACTAGGTACCGTAAGATTCAGCT	3.6	4.92	5.92	4.36	3.75	1.65	-0.132	3.97
CGTACTAGGTCAAGGACAGTGAATCTCCGCACGC	3.14	3.81	4.64	1.21	2.53	3.22	2.42	0.444
CAAACTAGGTCACGAAAGGTCGAAGTCGAATGAC	5	6.14	6.69	2.17	5.66	4.65	1.9	2.3
CGTCAAGGTTCAAGGTAACGTAACAGAAAGCAGC	1.73	3.11	2.71	4.1	3.11	2.61	1.01	3.6
TATACAGGGTCAAAGGCCAGGGTACGAATGTCGA	3.71	5.77	5.14	2.73	7.42	3.73	1.2	3.31
